# In the supplement of paper PMC12636033:
# ± gives the standard deviation of the averaged measurements. In all, about 33,000 sequences were measured (“E-score (rank enrichment, -0.5 to 0.5)”: median about -0.0068, highest 2% from about 0.24 on). The sample as a whole holds a higher share of the highest values than the screen did.
# Tested on: muMax20 (Max(13-93) K31hArg/K57hArg, M65Nle)
# Experiment: PBM 8-mer E-score (E-score (rank enrichment, -0.5 to 0.5)); higher = stronger preferential binding
# Protocol: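 Protein binding microarray (universal PBM chip covering all 10-mers in fixed probe flanks) with chemically synthesized human Max(13-93) bHLH-LZ analogs (not full-length Max) bearing noncanonical residues (hArg, Tha, Aib, Nle at 65) and aromatic Cys staples. Read-out per 8-mer (and its reverse complement): E-score (rank-based enrichment, -0.5 to 0.5) and Z-score of median probe intensity.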
row,Sequence,PBM 8-mer E-score
1,CTCTACCC,0.0459 ± 0.077
2,AAACATGT,0.331 ± 0.04
3,ATGCATCA,0.276 ± 0.059
4,TAATAAAA,0.246 ± 0.0097
5,ACCGACCA,0.0471 ± 0.002
6,TATGTGCA,0.175 ± 0.068
7,AGGGGTAG,0.123 ± 0.011
8,GCGGATAA,-0.0466 ± 0.033
9,AAGTGTAA,-0.0103 ± 0.021
10,ATATACGC,0.0468 ± 0.016
11,CGTCTGGC,-0.194 ± 0.022
12,ATGAATTG,0.179 ± 0.062
13,ATCGCACA,0.0937 ± 0.045
14,AAATATAC,0.209 ± 0.032
15,AGTATTCG,0.0983 ± 0.088
16,ACTATAGG,0.0643 ± 0.011
17,CAATACCA,0.149 ± 0.042
18,AGCTGGGC,-0.0998 ± 0.075
19,CGCGAACC,-0.2495 ± 0.00081
20,CCAATCCG,-0.198 ± 0.078
21,CGCAGTGC,-0.12 ± 0.2
22,ACCCCGCC,0.27 ± 0.04

row,Sequence,PBM 8-mer E-score
1,AACGGCCT,0.269 ± 0.11
2,ATCCAGAT,0.0236 ± 0.27
3,ACGAGCAG,-0.0192 ± 0.02
4,AGTTTATA,0.266 ± 0.0043
5,ATCATGTA,0.108 ± 0.027
6,CTATATGA,0.109 ± 0.074
7,CGTATAGA,0.0652 ± 0.077
8,CGAAAATA,0.00928 ± 0.085
9,CAGAGTTA,-0.06527 ± 0.00021
10,GAATCCAC,0.0142 ± 0.053
11,GACATCCC,-0.00641 ± 0.062
12,AACATAAT,0.31 ± 0.035
13,AATGGTAT,0.213 ± 0.019
14,TACATACA,0.26 ± 0.025
15,ACATGAAG,0.0775 ± 0.23
16,GTTTTACA,0.0874 ± 0.0056
17,AAGTCATT,0.131 ± 0.027
18,AGACAATC,0.0672 ± 0.021
19,GCATAATA,0.239 ± 0.0054
20,CCTAATAA,0.103 ± 0.096
21,AACGGCAA,0.112 ± 0.025
22,CCGTGCAG,-0.128 ± 0.047

row,Sequence,PBM 8-mer E-score
1,ACGTTATC,0.0863 ± 0.046
2,ATACTGAA,0.0687 ± 0.079
3,ACGTGTGA,0.19 ± 0.11
4,ACTTTCTC,0.0328 ± 0.03
5,CCCCAGTA,0.0363 ± 0.019
6,ACCCCGTC,-0.138 ± 0.05
7,CCAATGAG,-0.095 ± 0.001
8,AGACATAG,-0.014 ± 0.18
9,GAACGCCA,-0.206 ± 0.021
10,ATCATGAG,0.111 ± 0.046
11,AAAAACGC,0.0604 ± 0.015
12,AATGCATA,0.171 ± 0.09
13,CTCAGAGC,-0.28 ± 0.041
14,ACGCACAA,0.0465 ± 0.071
15,CTATACGC,-0.00851 ± 0.07
16,AGCGTGAG,0.0998 ± 0.075
17,TAAACAAA,0.184 ± 0.008
18,AAATATTC,0.249 ± 0.0014
19,ACGGCACC,-0.104 ± 0.13
20,CACATACC,-0.0465 ± 0.058
21,ACCTATAT,0.265 ± 0.0044
22,GATGCGTA,0.0917 ± 0.02

row,Sequence,PBM 8-mer E-score
1,CTATTTAA,0.0343 ± 0.057
2,AGTCCTAG,-0.0808 ± 0.069
3,ACGTTTGA,0.254 ± 0.015
4,CATCTCAC,-0.0239 ± 0.23
5,AATAATGG,0.0129 ± 0.086
6,ATTACTAC,0.2513 ± 0.0025
7,ATCCTTTG,0.0245 ± 0.09
8,CATCTTCC,0.14 ± 0.005
9,AGCATTTC,0.141 ± 0.0034
10,GCCCCTAA,-0.0669 ± 0.16
11,GTTTGAAA,0.237 ± 0.022
12,TAAAACTA,0.239 ± 0.11
13,AACAAAAA,0.14 ± 0.044
14,CTATGATA,-0.0149 ± 0.015
15,CCGTGACA,0.0799 ± 0.03
16,CACATGTA,0.347 ± 0.045
17,ATTAATGG,0.0317 ± 0.074
18,AAATAATT,0.242 ± 0.046
19,CTGTAATA,0.175 ± 0.023
20,ACATGTCC,0.132 ± 0.091
